Structures can show the parent of a compound that is named as a salt.
Key:
Assay in all cases: thermal shift delta Tm vs DMSO control; higher = stronger stabilization (binding)
Conditions in all cases: 12.5 µM; protein concentration 2 µM
LOC_OS04G57630-cb004 = system: LOC_OS04G57630-cb004
In short: (§1)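 Thermal shift values come from differential scanning fluorimetry on purified rice kinase domains made in E. coli, with melting temperatures obtained from Boltzmann fits. Samples of 19.5 μl held 2 μM kinase, 100 mM potassium phosphate pH 7.5, 150 mM NaCl, 10% glycerol, 5 × SYPRO Orange and compound in DMSO, and were heated from 25°C to 95°C at 0.05°C/s. Each shift is a triplicate mean relative to the DMSO-only protein sample.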

LOC_OS05G07850-cb002 = system: LOC_OS05G07850-cb002
In short: as §1

LOC_OS05G16824-cb004 = system: LOC_OS05G16824-cb004
In short: as §1

LOC_OS05G28520-cb001 = system: LOC_OS05G28520-cb001
In short: as §1

LOC_OS05G30820-cb001 = system: LOC_OS05G30820-cb001
In short: as §1

LOC_OS05G43570-cb004 = system: LOC_OS05G43570-cb004
In short: as §1

LOC_OS06G16330-cb003 = system: LOC_OS06G16330-cb003
Sequence of LOC_OS06G16330-cb003 (as listed by the source): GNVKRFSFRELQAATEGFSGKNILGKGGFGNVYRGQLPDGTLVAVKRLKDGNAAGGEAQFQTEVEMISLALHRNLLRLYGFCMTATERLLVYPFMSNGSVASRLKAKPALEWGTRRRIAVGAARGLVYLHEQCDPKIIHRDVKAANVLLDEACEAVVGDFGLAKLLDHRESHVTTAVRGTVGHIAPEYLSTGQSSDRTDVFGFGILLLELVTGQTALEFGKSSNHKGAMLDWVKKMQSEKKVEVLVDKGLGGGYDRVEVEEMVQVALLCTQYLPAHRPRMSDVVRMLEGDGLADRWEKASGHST
In short: as §1

LOC_OS06G22820-cb001 = system: T1, LOC_OS06G22820-cb001
T1 sequence (whole entry): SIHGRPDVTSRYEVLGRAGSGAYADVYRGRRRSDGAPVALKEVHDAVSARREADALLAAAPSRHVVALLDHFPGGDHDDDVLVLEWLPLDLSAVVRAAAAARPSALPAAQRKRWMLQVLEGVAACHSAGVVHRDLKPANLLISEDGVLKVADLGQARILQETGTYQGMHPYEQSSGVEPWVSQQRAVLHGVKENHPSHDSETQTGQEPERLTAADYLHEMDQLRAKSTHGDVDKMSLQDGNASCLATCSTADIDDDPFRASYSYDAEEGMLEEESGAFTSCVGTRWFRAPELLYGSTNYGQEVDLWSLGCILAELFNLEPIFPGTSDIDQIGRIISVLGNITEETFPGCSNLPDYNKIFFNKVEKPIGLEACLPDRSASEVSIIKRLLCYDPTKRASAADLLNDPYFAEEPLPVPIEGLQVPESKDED
In short: as §1

LOC_OS07G06570-cb004 = system: LOC_OS07G06570-cb004
In short: as §1

LOC_OS07G07230-cb001 = system: LOC_OS07G07230-cb001
In short: as §1
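Also: purified Escherichia coli-expressed rice kinase domain construct.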

| SMILES | thermal shift delta Tm (LOC_OS04G57630-cb004) | thermal shift delta Tm (LOC_OS05G07850-cb002) | thermal shift delta Tm (LOC_OS05G16824-cb004) | thermal shift delta Tm (LOC_OS05G28520-cb001) | thermal shift delta Tm (LOC_OS05G30820-cb001) | thermal shift delta Tm (LOC_OS05G43570-cb004) | thermal shift delta Tm (LOC_OS06G16330-cb003) | thermal shift delta Tm (LOC_OS06G22820-cb001) | thermal shift delta Tm (LOC_OS07G06570-cb004) | thermal shift delta Tm (LOC_OS07G07230-cb001) |
| --- | --- | --- | --- | --- | --- | --- | --- | --- | --- | --- |
| COc1ccc(CCNCc2ccc(OCc3ccc(Cl)nc3)c(OC)c2)cc1OC | 0.32 °C | -0.86 °C | -5.08 °C | 0.09 °C | 0.33 °C | -0.15 °C | -0.05 °C | 0.26 °C | 0.85 °C | 0.59 °C |
| COc1cc2c(c(OC)c1OC)-c1c(cc3c(c1OC)OCO3)CC(C)C(C)C2 (stereo not given) [Schisandrin B (Sch B)] | 0.17 °C | 1.23 °C | -1 °C | 0.63 °C | 0.52 °C | 0.14 °C | -0.39 °C | 0.43 °C | 1.21 °C | -0.17 °C |
| CCn1c(-c2nonc2N)nc2cnc(Oc3cccc(NC(=O)c4ccc(OCCN5CCOCC5)cc4)c3)cc21 | 0.7 °C | 1.97 °C | -1.49 °C | 1.05 °C | 0.73 °C | 0.77 °C | -0.54 °C | 0.79 °C | 0.87 °C | 0.15 °C |
| CCN(CC)CCCCNc1ncc2cc(-c3cc(OC)cc(OC)c3)c(NC(=O)NC(C)(C)C)nc2n1 | -0.1 °C | -0.15 °C | -2.16 °C | 0.72 °C | 0.45 °C | 0.68 °C | -0.04 °C | 0.57 °C | 1.02 °C | 0.36 °C |
| O=C(O)c1ccc2c3c1cccc3c(=O)n1c3ccccc3nc21 | 0.77 °C | 7.31 °C | 1.51 °C | 0.41 °C | 0.73 °C | 0.15 °C | 4.49 °C | 0.29 °C | 0.54 °C | 1.19 °C |
| O=C1NC(=O)C(=Cc2ccc(-c3ccc(F)cc3)o2)S1 (stereo in doubt) | 0.48 °C | 1.37 °C | -3.64 °C | 0.89 °C | 0.73 °C | 1.06 °C | 0.12 °C | 0.65 °C | 0.53 °C | 0.04 °C |
| N#CC[C@H](C1CCCC1)n1cc(-c2ncnc3[nH]ccc23)cn1 | 0.1 °C | 6.97 °C | 1.27 °C | 0.17 °C | 0.76 °C | 1.05 °C | 3.75 °C | 0.57 °C | 1.16 °C | -0.53 °C |
| O=C(NOCCO)c1ccc2cncn2c1Nc1ccc(I)cc1F | -0.36 °C | -0.3 °C | -1.92 °C | 0.09 °C | 0.54 °C | 0.3 °C | -0.27 °C | 0.39 °C | 0.35 °C | 0.91 °C |
| C[C@@]1(C(=O)Nc2ccc(F)nc2)CCCN1c1nc(Nc2cc(C3CC3)n[nH]2)c2cccn2n1 | 0.45 °C | 6.93 °C | 7.72 °C | 1.51 °C | 0.52 °C | 0.32 °C | 7.13 °C | -0.88 °C | 1.23 °C | 0.05 °C |
| COc1cc2c3cc1Oc1c(OC)c(OC)cc4c1[C@@H](Cc1ccc(O)c(c1)Oc1ccc(cc1)C[C@@H]3N(C)CC2)N(C)CC4 [Berbamine (dihydrochloride)] | -0.01 °C | -0.48 °C | -7.42 °C | -0.11 °C | 0.47 °C | 0.27 °C | -0.31 °C | 0.13 °C | 0.83 °C | 0.33 °C |
| NC(=O)Nc1cc(-c2cccc(F)c2)sc1C(=O)N[C@H]1CCCNC1 | 3.39 °C | 11.9 °C | 10.8 °C | 0.35 °C | 1.33 °C | 1.05 °C | 9.93 °C | 0.87 °C | 1.07 °C | -0.31 °C |
| Cn1ncc(Cl)c1-c1cc(C(=O)N[C@H](CN)Cc2cccc(F)c2)sc1Cl | -0.03 °C | 0.66 °C | -1.28 °C | 0.54 °C | 0.43 °C | 0.61 °C | 0.52 °C | 0.88 °C | 1.37 °C | 0.28 °C |
| Cc1ccc(CNc2ncnc3ccc(-c4ccc(CO)o4)cc23)o1 | 2.38 °C | 4.33 °C | -5.36 °C | -0.16 °C | 0.29 °C | 0.04 °C | 2.56 °C | 0.43 °C | 1.5 °C | 0.62 °C |
| C[C@@H](Oc1cc(-n2cnc3ccc(CN4CCN(C)CC4)cc32)sc1C(N)=O)c1ccccc1C(F)(F)F | 1.23 °C | 2.4 °C | -4.79 °C | -0.16 °C | 0.61 °C | 0.21 °C | 2.19 °C | 0.97 °C | 1.02 °C | 0.47 °C |
| C=C(C)[C@@H]1CC[C@]2(C)CC[C@]3(C)[C@H](CC[C@@H]4[C@@]5(C)CC[C@H](O)C(C)(C)[C@@H]5CC[C@]43C)[C@@H]12 [Lupeol] | 0.77 °C | 0.82 °C | 1.84 °C | 0.13 °C | 0.38 °C | 0.49 °C | -2.09 °C | 0.12 °C | 1.26 °C | 0.62 °C |
| Cc1cc2c(F)c(Oc3ncnn4cc(OC[C@@H](C)OC(=O)[C@H](C)N)c(C)c34)ccc2[nH]1 | 0.17 °C | 2.83 °C | 1.32 °C | 0.65 °C | 0.41 °C | 0.24 °C | 0.16 °C | 0.5 °C | 0.52 °C | 0.42 °C |
| Nc1nc(Nc2ccc(S(N)(=O)=O)cc2)nn1C(=O)c1c(F)cccc1F | 1.19 °C | 12.5 °C | 8.94 °C | 0.98 °C | 1.95 °C | 0.82 °C | 8.67 °C | -0.12 °C | 1.81 °C | 0.21 °C |
| Cc1cc(Nc2cc(Cl)nc(Oc3ccc([N+](=O)[O-])cc3)n2)n[nH]1 [Autophinib] | -0.11 °C | 0.97 °C | -0.37 °C | 0.34 °C | 0.1 °C | 0.13 °C | 0.35 °C | 0.51 °C | 1.89 °C | 0.73 °C |
| O=c1ccc2ccc(O)c(O)c2o1 [Daphnetin] | 0.17 °C | 0.01 °C | -3.57 °C | 0.77 °C | 0.79 °C | 0.83 °C | 0.25 °C | 0.83 °C | 1.31 °C | -0.12 °C |
